Screen size: about 5,500 compounds; about 2,000 (36%) were called active. Roughly 18% stayed inconclusive and do not appear here. Rule as the data show it: active = normalized growth mostly below about 0.91 (no sharp cut-off); inconclusive = no clear call, values can overlap the other calls; inactive = mostly above about 0.92. Some of the results follow.
Experiment: chemical genetic growth profiling, strain panel (AID 1159580);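 also: tested at 20 µM; growth read once vehicle control cultures reached saturation at 30 °C; 1 = growth at the plate median or of vehicle wells; lower values mean less growth of the strain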
Settings: S. cerevisiae deletion strains, growth OD
[1] = locus YDR150W, strain NUM1, stronger effect = lower value
[2] = locus YGR078C, strain PAC10, stronger effect = lower value
[3] = locus YJR075W, strain HOC1, stronger effect = lower value
[4] = locus YMR263W, strain SAP30, stronger effect = lower value

Measured: normalized growth

OC[C@H]1O[C@@H](n2cnc3c(NCCc4ccccc4)ncnc32)C(O)[C@H]1O (some centres undefined)
inactive: locus YAL040C, strain CLN3, stronger effect = lower value 0.979 | locus YCL061C, strain MRC1 (second series), stronger effect = lower value 0.999 | [1] 0.993 | locus YDR363W, strain ESC2, stronger effect = lower value 0.954 | locus YER002W, strain NOP16, stronger effect = lower value 1.02 | [2] 0.996 | [3] 0.993 | [4] 0.998 | locus YMR307W, strain GAS1, stronger effect = lower value 0.997 | locus YNL128W, strain TEP1, stronger effect = lower value 0.989 | locus YNL175C, strain NOP13, stronger effect = lower value 0.991 | locus YNL197C, strain WHI3, stronger effect = lower value 0.991 | locus YNL224C, strain SQS1, stronger effect = lower value 1.01 | locus YOR083W, strain WHI5 (second series), stronger effect = lower value 0.997

Cc1cc(C)c(I)c(C)c1
inactive: locus YAL013W, strain DEP1, stronger effect = lower value 1 | locus YBR229C, strain ROT2, stronger effect = lower value 1.02 | locus YDL101C, strain DUN1, stronger effect = lower value 0.987 | [1] 0.984 | locus YEL061C, strain CIN8, stronger effect = lower value 1.05 | [2] 0.995 | locus YHR030C, strain SLT2, stronger effect = lower value 1.12 | locus YHR087W, strain rtc3, stronger effect = lower value 1.09 | locus YJR043C, strain POL32, stronger effect = lower value 1.01 | [3] 1.02 | locus YKL190W, strain CNB1, stronger effect = lower value 0.99 | locus YLR039C, strain RIC1, stronger effect = lower value 1.05 | locus YLR058C, strain SHM2 (second series), stronger effect = lower value 1.02 | locus YLR085C, strain ARP6, stronger effect = lower value 1.01 | locus YLR262C, strain YPT6, stronger effect = lower value 1.05 | locus YML094W, strain GIM5, stronger effect = lower value 1.02 | locus YMR219W, strain ESC1, stronger effect = lower value 1.01 | [4] 1.02 | locus YNL153C, strain GIM3, stronger effect = lower value 0.999 | locus YNL298W, strain CLA4 (second series), stronger effect = lower value 1.04 | locus YNL322C, strain KRE1, stronger effect = lower value 1 | locus YNR030W, strain Alg12, stronger effect = lower value 1.03 | locus YPL055C, strain LGE1, stronger effect = lower value 1.02 | locus YPL241C, strain CIN2, stronger effect = lower value 1.02 | locus YPR135W, strain CTF4, stronger effect = lower value 0.963

Source: PubChem BioAssay AID1159580 (chemical genetic matrix, 2015)
